Several values for one entry are separate records, joined by “and”; a condition that tells them apart may be missing. Identical values can stand only once. Activity calls are given as the source filed them. Rule for the calls: active = hit-call score of the fitted dose curve at least 0.9, where 1 is the maximum; inactive = score below 0.9.

A short description of the experiment: ATG_NFI_CIS: Attagene CIS-FACTORIAL HepG2 Assay for human Nuclear Factor I (NFI) (AID 2282989). The settings on record: HepG2 cis-regulatory reporter, NFI response element transcription; actives raise or lower the signal. The protocol:
ATG_CIS is a cell-based, multiplexed-readout assay that uses HepG2, a human liver cell line, with measurements taken at 24 hours after chemical dosing in a 24-well plate.ATG_NFI_CIS is one of 52 assay component(s) measured or calculated from the ATG_CIS assay. It is designed to make measurements of mRNA induction, a form of inducible reporter, as detected with fluorescence intensity signals by Reverse transcription polymerase chain reaction (RT-PCR) and Capillary electrophoresis technology.Data from the assay component ATG_NFI_CIS was analyzed into 1 assay endpoint. This assay endpoint, ATG_NFI_CIS, was analyzed with bidirectional fitting relative to DMSO as the negative control and baseline of activity. Using a type of inducible reporter, measures of mRNA for gain or loss-of-signal activity can be used to understand the reporter gene at the transcription factor-level as they relate to the gene NFIA. Furthermore, this assay endpoint can be referred to as a primary readout, because this assay has produced multiple assay endpoints where this one serves a reporter gene function. To generalize the intended target to other relatable targets, this assay endpoint is annotated to the dna binding intended target family, where the subfamily is nuclear factor I.
Human liver HepG2 cells are transiently transfected with multiple reporter transcription units (MRTUs) in 6-well plates using FuGene 6 reagent (Roche; 3 ml FuGene/1 mg DNA). The MRTU constructs are regulated by a cis-regulating element (promoter). […] A major difference between the CIS and TRANS system is that in CIS activities of endogenous TFs are measured, whereas the TRANS assay evaluates changes in activities of exogenous, chimeric NR-Gal4 proteins. […] At the end of 24 hour incubation, total RNA was isolated using TriZol reagent (Invitrogen). The isolated RNA is then reverse-transcribed using oligo(dT) primer and Mo-MLV reverse transcriptase (Invitrogen) with DNAse I (Ambion) treatment for 30 min. The one-tenth of the produced cDNA was amplified by PCR using Taq DNA polymerase (Invitrogen) and two reporter sequence-specific primers. The PCR products were fluorescently labeled by primer extension with 6-arboxyfluorescein (6-FAM) 5'-labeled reporter sequence-specific primer (2 min at 95 C, 20 s at 68 C and 10 min at 72 C) and these products were digested with 5U of HpaI (New England Biolabs) for 2h at 37 C. The fragments were purified using Qiaquick PCR columns (Qiagen), analyzed on an ABI 3130xL genetic analyzer (Applied Biosystems) with peak positions identified by using a set of X-rhodamine (ROX)-labeled MapMarker1000 molecular weight standards (BioVentures). The raw capillary electrophoresis data was processed using Attagraph software (Attagene).
Turning to `C=CC(F)(F)C(F)(F)C(F)(F)C(F)(F)C(F)(F)C(F)(F)C(F)(F)C(F)(F)F`, the result was inactive.

Take `O=C(O)C(F)(F)C(F)(F)C(F)(F)C(F)(F)C(F)(F)C(F)(F)C(F)(F)C(F)(F)C(F)(F)C(F)(F)C(F)(F)C(F)(F)F`: the molecule was called inactive.

`O=C(O)C(F)(F)C(F)(F)OC(F)(F)F`: the molecule was classed as inactive.

With `CCN(Cc1cccc(S(=O)(=O)O)c1)c1ccc(C(=C2C=CC(=[N+](CC)Cc3cccc(S(=O)(=O)O)c3)C=C2)c2ccc(O)cc2S(=O)(=O)[O-])cc1`, the result was inactive.

Consider `FC1CC(F)(F)C(F)(F)C1(F)F` (stereo not given), for which the molecule was classed as inactive.

In the case of `O=C(O)C(F)(F)C(F)(F)C(F)(F)C(F)(F)C(F)(F)C(F)(F)C(F)(F)C(F)(F)C(F)(F)C(F)(F)C(F)(F)C(F)(F)C(F)(F)F`, the outcome was inactive.

As for `COC(=O)CCC(F)(F)C(F)(F)C(F)(F)C(F)(F)F`, the outcome was inactive.

Regarding `O=C(O)C(F)(OC(F)(F)C(F)(OC(F)(F)C(F)(OC(F)(F)C(F)(F)C(F)(F)F)C(F)(F)F)C(F)(F)F)C(F)(F)F` (stereo not given), the outcome was inactive.

Turning to `CCCCCCCCC(F)(F)C(F)(F)C(F)(F)C(F)(F)C(F)(F)C(F)(F)F`, the AC50 was 36 µM (active).

Regarding `CCCCCC=O`, the molecule was called inactive.

With `c1ccc(B(c2ccccc2)c2ccccc2)cc1`, the AC50 was 26.7 µM (active).

For the molecule `C1COCCN1`, the call was inactive.

Take `CCc1ccc(C(c2ccc(CC)cc2)C(Cl)Cl)cc1`: the call was inactive.

`CC/C=C\CCOC(C)=O`: the result was inactive.

For the molecule `O=S(=O)(O)c1ccc2ccccc2c1`, the call was inactive.

As for `FC(F)(F)C(F)(F)C(F)(F)C(F)(F)C(F)(F)C(F)(F)C(F)(F)I`, the result was inactive.

Turning to `OCCCC(F)(F)C(F)(F)C(F)(F)C(F)(F)C(F)(F)C(F)(F)C(F)(F)F`, the half-maximal activity concentration (AC50) is 71.1 µM (active) and 267 µM (active).

`FC(F)(F)C(F)(F)C(F)(F)N(C(F)(F)C(F)(F)C(F)(F)F)C(F)(F)C(F)(F)C(F)(F)F`: the molecule was called inactive.

For `CC(Cc1ccc(O)c(O)c1)C(C)Cc1ccc(O)c(O)c1` (stereo not given), the half-maximal activity concentration (AC50) was 19 µM (active).

For the molecule `O=C(O)C(F)(OC(F)(F)C(F)(OC(F)(F)C(F)(F)C(F)(F)F)C(F)(F)F)C(F)(F)F` (stereo not given), the molecule was classed as inactive.

Take `Nc1ccc([N+](=O)[O-])cc1O`: the result was inactive.

As to `FC(F)(F)C(F)(F)C(F)(F)C(F)(F)C(F)(F)C(F)(F)C(F)(F)C(F)(F)CCS`, the call was inactive.

As for `CNC(=S)NC`, the molecule was called inactive.

For the molecule `O=C(O)C(F)(F)C(F)(F)C(F)(F)F`, the molecule was called inactive.

`CC(=O)Nc1ccc(N=Nc2cc(C)ccc2O)cc1`: the molecule was classed as inactive.

As for `CCCCCCCOC(=O)c1ccccc1C(=O)OCCCCCCC`, the molecule was classed as inactive.

Consider `OCC(F)(F)C(F)(F)C(F)(F)F`, for which the outcome was inactive.

Consider `[Co]`, for which the outcome was inactive.

Take `O=S(=O)(OCC(F)F)C(F)(F)F`: the molecule was classed as inactive.

`O=S(=O)(OCCOC(F)(F)F)C(F)(F)F`: the molecule was classed as inactive.

For the molecule `CCCCC(CC)COP(=O)(O)OCC(CC)CCCC` (stereo not given), the call was inactive.

In the case of `C=CC(=O)OCC(F)(F)C(F)(F)C(F)(F)C(F)(F)C(F)(F)C(F)(F)C(F)(F)F`, the molecule was classed as inactive.

For `OCC(F)(F)C(F)(F)C(F)(F)C(F)F`, the outcome was inactive.

As for `Oc1ccc(Nc2ccccc2)cc1`, the result was inactive.

Consider `C=C(C)C(=O)OCCC(F)(F)C(F)(F)C(F)(F)C(F)(F)C(F)(C(F)(F)F)C(F)(F)F`, for which the outcome was inactive.

For the molecule `CC(C)(C)c1ccc(OC2CCCCC2O)cc1` (stereo not given), the call was inactive.

Turning to `FC(F)(F)C(F)(F)C(F)(F)CI`, the molecule was classed as inactive.

With `O=C(O)C(F)(F)C(F)(F)C(F)(F)C(F)(F)F`, the outcome was inactive.

With `O=S(=O)(O)C(F)(F)C(F)(F)C(F)(F)C(F)(F)C(F)(F)C(F)(F)C(F)(F)F`, the molecule was called inactive.

As for `CCCCNc1ccccc1`, the molecule was classed as inactive.

These data come from PubChem BioAssay (EPA / NIEHS).
